# EPAC1 antagonist: qHTS for Antagonist of cAMP-regulated guanine nucleotide exchange factor 3 (EPAC1): primary screen; Potency, µM (highest dose often 115 µM), without a hit: at the top dose activity change, negative = inhibition, usual class: inhibitors; actives 0.14% (n = 360,000); Rap guanine nucleotide exchange factor 3 (Homo sapiens), O95398; EPAC1 GEF assay, Rap1b-BODIPY-GDP exchange fluorescence;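 further: plate controls were vehicle for no effect and positive control for full effect; nearly all actives have a fitted effect of over 50% in size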
# BRCA1 expr act: qHTS Assay to Identify Small Molecule Activators of BRCA1 Expression; MCF7-BRCA1-FFLuc reporter, luminescence, 48 h; response scale: scaled: vehicle 0%, 10 µM genistein 100%; Potency, µM (top dose mostly 46.1 µM), without a hit: top-dose activation, hits mostly activators; actives 1.1% (n = 380,000); further: nearly all actives have a fitted effect of over 80% in size
#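 MCF7-BRCA1-FFLuc, 2000 cells/well; 2 h attach, 37 °C/5% CO2; compound 48 h; luciferase substrate 15 min; luminescence end-point. Norm. to genistein 10 microM max activation and DMSO; concentration-response curves fitted.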
# RGS4 inhibitor: Inhibitors of Regulator of G Protein Signaling (RGS) 4: qHTS. Regulator of G-protein signaling 4 (Homo sapiens), P49798. Transcreener GDP fluorescence polarization, RGS4-accelerated GTP hydrolysis. Potency, µM (highest dose often 114 µM), for the others: at the highest dose activity change, negative = inhibition, usual class: inhibitors. actives 0.039% (n = 390,000). AID 504845, 2011; further: on the % scale 0 is the no-effect control and ±100 the full control effect; nearly all actives have a fitted effect of over 75% in size
#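 MLSMR compounds (23 nl, pin-transferred) preincubated 10 min at room temperature with a 500nM (2x) first reagent, then RGS4 at 900nM (2x) plus Transcreener GDP mix added; fluorescence polarization (620/688 nm) read before and after 90 min at 30 °C.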
# EPAC2 antagonist: qHTS for Antagonist of cAMP-regulated guanine nucleotide exchange factor 2 (EPAC2): primary screen; Rap guanine nucleotide exchange factor 4 (Homo sapiens), Q8WZA2; EPAC2 GEF exchange of Rap1B-BODIPY-GDP, fluorescence; Potency, µM (series often up to 114 µM), for inactives: top-dose activity, negative = inhibition, actives largely listed as inhibitors; actives 0.18% (n = 360,000); further: on the % scale 0 is the no-effect control and ±100 the full control effect; nearly all actives have a fitted effect of over 45% in size
# Target sequence (Q8WZA2 whole entry, looked up): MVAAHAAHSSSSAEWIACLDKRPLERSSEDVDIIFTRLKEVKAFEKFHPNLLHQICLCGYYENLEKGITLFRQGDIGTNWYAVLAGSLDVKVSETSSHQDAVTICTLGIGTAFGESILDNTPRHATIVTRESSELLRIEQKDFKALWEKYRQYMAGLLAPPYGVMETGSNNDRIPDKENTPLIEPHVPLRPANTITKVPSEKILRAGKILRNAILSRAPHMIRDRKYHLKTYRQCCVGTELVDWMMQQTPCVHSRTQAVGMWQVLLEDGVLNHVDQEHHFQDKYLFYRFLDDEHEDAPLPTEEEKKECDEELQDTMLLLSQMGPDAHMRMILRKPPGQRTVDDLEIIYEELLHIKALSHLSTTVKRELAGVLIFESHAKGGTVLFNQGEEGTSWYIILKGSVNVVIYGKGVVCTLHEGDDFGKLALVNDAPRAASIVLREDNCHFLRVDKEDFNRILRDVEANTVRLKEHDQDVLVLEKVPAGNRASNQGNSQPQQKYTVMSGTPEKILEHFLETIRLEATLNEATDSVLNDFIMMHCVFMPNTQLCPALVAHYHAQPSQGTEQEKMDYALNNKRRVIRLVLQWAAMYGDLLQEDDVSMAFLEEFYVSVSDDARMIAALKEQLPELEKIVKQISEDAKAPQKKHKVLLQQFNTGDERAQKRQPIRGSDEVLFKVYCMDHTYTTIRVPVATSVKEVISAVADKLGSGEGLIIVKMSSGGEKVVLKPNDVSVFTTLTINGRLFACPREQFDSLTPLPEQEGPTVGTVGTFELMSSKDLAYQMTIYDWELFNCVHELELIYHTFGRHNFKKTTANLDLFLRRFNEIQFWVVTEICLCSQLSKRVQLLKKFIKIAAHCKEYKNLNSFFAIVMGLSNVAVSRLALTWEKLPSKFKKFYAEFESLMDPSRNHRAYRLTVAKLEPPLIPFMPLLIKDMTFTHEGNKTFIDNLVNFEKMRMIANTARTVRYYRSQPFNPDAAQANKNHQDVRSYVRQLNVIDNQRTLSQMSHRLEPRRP
# EPAC2 agonist: qHTS for Agonist of cAMP-regulated guanine nucleotide exchange factor 4 (EPAC2): primary screen; Rap guanine nucleotide exchange factor 4 (Homo sapiens), Q8WZA2; EPAC2 activation, biochemical qHTS; response scale: 100% = 6.5 mM cAMP response; Potency, µM (top dose mostly 154 µM), without a hit: at the highest dose activation, most hits filed as activators; actives 0.079% (n = 360,000); further: nearly all actives have a fitted effect of over 50% in size
#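 Readout is BODIPY fluorescence (480 nm excitation, 540 nm emission), which falls as labeled GDP is exchanged off Rap1B. EPAC2 at 100 nM acted on 250 nM RAP1B-BODIPY-GDP with 50 uM GDP present.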
# EPAC1 ag: qHTS for Agonist of cAMP-regulated guanine nucleotide exchange factor 3 (EPAC1): primary screen | Rap guanine nucleotide exchange factor 3 (Homo sapiens), O95398 | EPAC1 agonist qHTS, biochemical assay; response scale: 100% = response to 6.5 mM cAMP | Potency, µM (top dose mostly 154 µM), inactives show top-dose activation, usual class: activators | actives 0.073% (n = 360,000); further: nearly all actives have a fitted effect of over 60% in size
#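 Nucleotide exchange by EPAC1 (100 nM) on Rap1B–BODIPY-GDP (250 nM) in the presence of 50 uM GDP is tracked fluorescently at 480/540 nm over 30 min. Signals are normalized to a 6.5 mM cAMP control.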
# The depositor's hits bear a star; ? = inconclusive; . = no result given; ! = repeats disagree; [ ] = another dose, or the depositor's remark. An excerpt weighted towards active compounds, which were near 1.3% of everything screened. The call rests on the fitted dose curve; in most records, active means well fitted curve in the direction sought with a large enough effect; inconclusive means small, poorly fitted or top-dose-only effect, or another doubt; inactive means no such curve, though single readings can be large; an effect the other way counts as inactive or inconclusive. Potency means the concentration at half of the fitted maximal effect.
SMILES,EPAC1 antagonist,BRCA1 expr act,RGS4 inhibitor,EPAC2 antagonist,EPAC2 agonist,EPAC1 ag
Cc1ccc(S(=O)(=O)/N=C(/c2ccc(F)cc2)N2CCCCC2)cc1,2.5%,-5.6%,5.4%,7.2%,4.9%,8.2%
Cc1ccc(-c2cc(C(=O)Nc3cc(C)ccc3O)no2)cc1,2.3%,1.12µM*,-12.5%,21.1%,0.7%,-11.2%
Cc1cc(C)n2nc(SCC(=O)N3CCc4ccccc43)nc2n1,-4.3%,0.7%,-20.2%,3.3%,2.2%,-14.2%
NCC(O)C1CCCCCCC1 (configuration not stated),.,.,1.2%[56.9 µM],.,.,.
Cc1cnc(C(=O)OCC(=O)Nc2ccc(OCc3ccccc3)cc2)cn1,1.4%,10µM*,-34.4%,10.1%,-0.4%,-4.0%
CC(=O)/C(=N\Nc1ccc(C)cc1)Sc1nncn1C,-9.3%,-14.7%,-27.1%,0.8%,4.2%,-16.4%
CCCCc1nc2cc(C(=O)N3CCC[C@H]3CO)ccc2o1,-6.6%,64.6%,-10.7%,-2.4%,-1.7%,-17.3%
Cc1cccnc1NC(=O)NC(=O)c1ccc(C(C)(C)C)s1,-21.1%,6.31µM*,13.8%,4.4%,-0.4%,3.4%
CC(=Cc1ccccc1)C(=O)c1ccccc1,3.1%,1.7%,.,-24.0%,3.3%,-1.7%
CNC(=S)N/N=C/c1ccc(C(C)C)cc1,0.2%,5.01µM*,-30.2%[11.4 µM],-1.7%,9.4%,2.2%
CCOC(=O)C1CCCN(C(=O)CCc2nc3sc4c(c3c(=O)[nH]2)CCCC4)C1 (configuration not stated),17.2%,-9.9%,19.4%,-0.4%,6.7%,0.5%
N/C(=N\C(=S)Nc1ccc2c(c1)OCO2)c1ccccc1,14.3%,4.47µM*,.,6.8%,6.9%,-5.8%
Cc1cccc(C(=O)N2CCC(c3nc(-c4ccc(S(=O)(=O)N5CCOCC5)cc4)no3)CC2)c1,-5.8%,-35.6%,-11.7%,1.8%,12.8%,-0.1%
O=[N+]([O-])c1ncccc1OCc1ccc(Cl)c(Cl)c1,-8.4%,7.08µM*,-11.7%,3.2%,13.3%,6.7%
CCOc1ccc(OCc2ccc(C(=O)NCc3cccnc3)o2)cc1,?,11.2µM*,-44.4%,-1.2%,11.5%,1.8%
CCC(=O)NC1Cc2ccccc2C(c2ccccc2)C1 (configuration not stated),.,.,23.8µM*,.,.,.
CC(=O)NC1Sc2ccccc2N=C1c1ccccc1 (configuration not stated),6.5%,10µM*,?,-3.8%,2.0%,9.2%
O=C(CN1CCCCCC1)Nc1ccccc1Oc1ccccc1,-11.5%,0.0%,-10.2%,39.8µM*,15.8%,5.8%
COc1ccc(OC)c(S(=O)(=O)NCc2cc(-c3ccccc3)no2)c1,-11.4%,-8.0%,-9.4%,-4.9%,-5.1%,3.2%
CC(C)(CNC(=O)c1ccc(-c2ccccc2Cl)o1)N1CCOCC1,-4.0%,10µM*,3.8%,-2.5%,21.2%,10.3%
